Among the data in PubChem BioAssay are composite z-score and z-score values, retold here.

The nature of test [1]: anti-His antibody binders, primary screen, artefact control for SMM control protein annotation, biochemical, small-molecule microarray, 635 nm fluorescence (AID 1128).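 Also: score merges feature fluorescence with signal-to-noise for each printed compound spot.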 To be noted: anti-His Alexa647 antibody binding, higher = more signal.
For test [2], the system named is Human papillomavirus type 1a E7 protein (residues 1-88). In words: HPV1a E7 small-molecule binders, primary screen, biochemical, small-molecule microarray, residues 1-88, 635 nm (AID 1129). The note with it: small-molecule microarray binding, fluorescence 635 nm; higher = more signal.
The target of test [3] is Focal adhesion kinase 1 (Homo sapiens) (UniProt Q05397). The experiment in a line: small-molecule microarray binders of FAK, primary screen, biochemical, 635/667 nm fluorescence, BSA, DTT (AID 1130).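 Also: composite of spot emission at 667 nm and signal to noise over triplicate slides.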 The note with it: PTK2 binding, 635 nm fluorescence, higher = more signal.
The subject of test [4] is Fibrinogen (Alexa647-labelled). In words: fibrinogen binders on compound microarrays, profiling panel, artefact control for SMM control-protein annotation, biochemical, small-molecule microarray, 635/667 nm fluorescence (AID 1131).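 Also: z-score merges 667 nm fluorescence with per-spot signal-to-noise over triplicate slides.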 The note with it: fibrinogen-A647 binding fluorescence, higher = more signal.
The target of test [5] is Follistatin (Homo sapiens) (UniProt P19883). In words: follistatin binders on small-molecule microarrays, primary screen, biochemical, small-molecule microarray, 635/667 nm fluorescence (AID 1132). To be noted: FST binding, 635 nm fluorescence, higher = more signal.
Test [6] deals with Fibroblast growth factor 2 (Homo sapiens) (UniProt P09038). In words: FGF2 binders on small-molecule microarrays, primary screen, biochemical, small-molecule microarray, 635/667 nm fluorescence (AID 1133). The note with it: small-molecule microarray binding, FGF2, fluorescence 635/667; higher = more signal.
Test [7] in a line: mitochondrial membrane potential change in A549 cells, profiling panel, cell-based, JC-1 fluorescence, basal, 24 h, 100 nL (AID 1138).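 Also: A549 lung adenocarcinoma cells under basal conditions with no added stimulus; test concentration not given here.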 To be noted: higher = more signal.
For test [8], the system named is Lefty1. The experiment in a line: Lefty1 binders on small-molecule microarrays, primary screen, biochemical, small-molecule microarray, 635/667 nm fluorescence (AID 1139). To be noted: small-molecule microarray binding, fluorescence 635/667; higher = more signal.
The test system of test [9] is wheat germ agglutinin (Triticum aestivum), Alexa647-labelled. The experiment in a line: wheat germ agglutinin binders on compound microarrays, profiling panel, artefact control for SMM control-protein annotation, biochemical, small-molecule microarray, 635/667 nm fluorescence (AID 1140).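 Also: score merges 667 nm feature emission with signal to noise over triplicate slides.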 The note with it: WGA-A647 binding, 635 nm fluorescence, higher = more signal.
For test [10], the target named is Luciferin 4-monooxygenase (Photinus pyralis) (UniProt P08659). In words: firefly luciferase enzyme inhibitors, primary screen, biochemical, luminescence, purified enzyme, 2006 set (AID 1141).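 Also: cell-free assay with purified firefly luciferase at 100 ng per well in PBS; test concentration not given here.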 To be noted: SteadyGlo luminescence, 30 min, higher = more signal, called active from +8 up or from −8 down.
The test system of test [11] is Wnt5a (protein binding on small-molecule microarray). In words: Wnt5a binders on small-molecule microarray, primary screen, biophysical, 635/667 nm fluorescence (AID 1142).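 Also: fluorescence read at 667 nm with signal to noise per printed feature.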 The note with it: 635 nm fluorescence, higher = more signal.
Test [12] in a line: cell viability in Huh7 cells, primary screen, cytotoxicity control for HCV replication inhibitor project, CellTiter-Glo luminescence, basal, 48 h (AID 1143).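 Also: Huh7 hepatoma cells carrying a hepatitis C replication reporter with no stimulus; test concentration not given here.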 The note with it: Huh7 HCV replicon, higher = more signal, called active from +8 up or from −8 down. (In general: In ATP-based viability assays light output follows the ATP content of the culture.)
A short description of test [13]: P. aeruginosa biofilm formation inhibitors, primary screen, PAO1 strain, BacTiter-Glo luminescence, LB-PBS (AID 1144). The note with it: 12 h, higher = more signal.
Test [14] in a line: CREB reporter modulators without forskolin, primary screen, cell-based, PC12, CRE-LacZ reporter, unstimulated (AID 1145). The note with it: no forskolin, luminescence, 4.5 h, higher = more signal, called active from +8 up or from −8 down.
Test [15] in a line: CREB reporter modulators under forskolin, primary screen, cell-based, PC12, CRE-LacZ reporter, forskolin-stimulated (AID 1146).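 Also: PC12 cells with 6xCRE LacZ reporter stimulated by forskolin 10 µM; beta-galactosidase reporter signal reflecting CREB driven transcription.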 The note with it: luminescence, 4.5 h, higher = more signal, called active from +8 up or from −8 down.
In test [16] the target is Streptavidin (Streptomyces avidinii) (UniProt P22629). The experiment in a line: streptavidin binders on small-molecule microarray, primary screen, artefact control for SMM compound annotation, biophysical, 635/667 nm fluorescence (AID 1147).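 Also: signal reflects streptavidin binding to arrayed compounds as a control protein.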 The note with it: streptavidin binding, higher = more signal.
Test [17] is described as follows: small-molecule binders of probe aInhba, primary screen, biochemical, small-molecule microarray, 635/667 nm fluorescence (AID 1148).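 Also: score merges 667nm spot fluorescence with signal-to-noise for antibody binding to printed compounds.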 To be noted: higher = more signal.
Test [18] addresses Torsin-1A (Homo sapiens) (UniProt O14656). The experiment in a line: torsin A binders from cell lysate, primary screen, small-molecule microarray, wild-type, 635/667 nm (AID 1149). To be noted: COS7 hTOR1A-WT lysate, 635 nm fluorescence, higher = more signal.
For test [19] the target is unchanged. In words: small-molecule binders of mutant TOR1A in lysate, primary screen, cell lysate, small-molecule microarray, COS7 lysate, 635/667 nm fluorescence (AID 1150).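 Also: score pools 667 nm emission and signal to noise measuring lysate protein binding.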 The note with it: COS7 hTOR1A mutant lysate, 635 nm fluorescence, higher = more signal.
Test [20] relates to Sonic hedgehog protein (Shh). In words: small-molecule binders of Shh protein, primary screen, biochemical, small-molecule microarray, 635/667 nm fluorescence (AID 1151).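 Also: Shh protein binding to compounds spotted on small-molecule microarray slides; score combines spot fluorescence intensity with signal-to-noise across triplicate slides.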 To be noted: small-molecule microarray binding, 635 nm fluorescence; higher = more signal.

Each structure is given as a SMILES string. Calls of active or inactive are those of the source. Unless noted, no rule for the calls is given here.

Torsin-1A (Homo sapiens), sequence (O14656 whole entry, looked up): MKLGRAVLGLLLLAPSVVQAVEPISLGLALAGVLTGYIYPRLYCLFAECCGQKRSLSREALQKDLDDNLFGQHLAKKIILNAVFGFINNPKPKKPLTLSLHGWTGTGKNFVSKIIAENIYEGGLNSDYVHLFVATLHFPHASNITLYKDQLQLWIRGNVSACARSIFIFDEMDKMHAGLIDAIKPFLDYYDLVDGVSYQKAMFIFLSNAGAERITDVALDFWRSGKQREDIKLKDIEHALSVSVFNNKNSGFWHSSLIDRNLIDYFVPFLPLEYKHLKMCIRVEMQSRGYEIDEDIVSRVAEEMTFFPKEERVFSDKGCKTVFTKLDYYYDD
Fibroblast growth factor 2 (Homo sapiens), sequence (P09038 whole entry, looked up): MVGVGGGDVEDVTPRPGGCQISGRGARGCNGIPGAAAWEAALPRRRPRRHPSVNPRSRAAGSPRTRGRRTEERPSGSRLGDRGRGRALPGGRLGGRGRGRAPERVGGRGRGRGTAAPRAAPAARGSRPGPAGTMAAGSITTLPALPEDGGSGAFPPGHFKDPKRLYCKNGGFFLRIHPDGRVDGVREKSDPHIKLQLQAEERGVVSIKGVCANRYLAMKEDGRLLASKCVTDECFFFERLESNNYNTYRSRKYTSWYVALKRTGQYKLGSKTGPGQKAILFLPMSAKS
Focal adhesion kinase 1 (Homo sapiens), sequence (Q05397 whole entry, looked up): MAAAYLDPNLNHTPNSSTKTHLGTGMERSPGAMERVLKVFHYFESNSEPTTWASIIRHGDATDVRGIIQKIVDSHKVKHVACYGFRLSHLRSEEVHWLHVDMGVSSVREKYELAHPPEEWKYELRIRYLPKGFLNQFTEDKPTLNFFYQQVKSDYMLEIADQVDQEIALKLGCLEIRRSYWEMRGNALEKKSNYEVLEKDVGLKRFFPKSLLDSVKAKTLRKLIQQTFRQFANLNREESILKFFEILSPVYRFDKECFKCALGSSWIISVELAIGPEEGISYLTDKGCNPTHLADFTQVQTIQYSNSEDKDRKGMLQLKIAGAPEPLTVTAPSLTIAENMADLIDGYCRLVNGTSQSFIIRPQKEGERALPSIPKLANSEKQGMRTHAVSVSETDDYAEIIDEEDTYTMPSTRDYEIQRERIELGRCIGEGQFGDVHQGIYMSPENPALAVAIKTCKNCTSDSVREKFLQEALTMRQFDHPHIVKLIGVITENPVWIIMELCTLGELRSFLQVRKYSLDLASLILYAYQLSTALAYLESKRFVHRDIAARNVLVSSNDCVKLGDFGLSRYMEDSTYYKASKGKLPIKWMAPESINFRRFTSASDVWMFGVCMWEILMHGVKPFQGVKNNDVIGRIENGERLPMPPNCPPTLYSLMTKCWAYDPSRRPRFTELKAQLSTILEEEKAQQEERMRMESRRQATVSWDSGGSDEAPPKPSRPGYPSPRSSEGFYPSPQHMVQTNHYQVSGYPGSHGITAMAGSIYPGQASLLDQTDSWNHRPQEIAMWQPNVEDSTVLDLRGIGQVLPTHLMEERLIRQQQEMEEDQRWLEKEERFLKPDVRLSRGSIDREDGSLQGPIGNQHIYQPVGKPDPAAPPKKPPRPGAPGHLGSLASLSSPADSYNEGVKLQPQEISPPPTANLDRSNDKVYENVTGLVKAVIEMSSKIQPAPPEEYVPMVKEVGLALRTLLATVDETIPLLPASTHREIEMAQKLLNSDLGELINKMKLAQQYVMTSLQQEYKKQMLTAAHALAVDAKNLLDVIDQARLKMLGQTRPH
Streptavidin (Streptomyces avidinii), sequence (P22629 whole entry, looked up): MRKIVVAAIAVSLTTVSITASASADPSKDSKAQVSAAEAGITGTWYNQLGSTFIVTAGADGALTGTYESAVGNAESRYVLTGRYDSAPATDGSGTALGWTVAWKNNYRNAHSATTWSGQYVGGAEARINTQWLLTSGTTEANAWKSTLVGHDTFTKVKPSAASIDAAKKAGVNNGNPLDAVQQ
Follistatin (Homo sapiens), sequence (P19883 whole entry, looked up): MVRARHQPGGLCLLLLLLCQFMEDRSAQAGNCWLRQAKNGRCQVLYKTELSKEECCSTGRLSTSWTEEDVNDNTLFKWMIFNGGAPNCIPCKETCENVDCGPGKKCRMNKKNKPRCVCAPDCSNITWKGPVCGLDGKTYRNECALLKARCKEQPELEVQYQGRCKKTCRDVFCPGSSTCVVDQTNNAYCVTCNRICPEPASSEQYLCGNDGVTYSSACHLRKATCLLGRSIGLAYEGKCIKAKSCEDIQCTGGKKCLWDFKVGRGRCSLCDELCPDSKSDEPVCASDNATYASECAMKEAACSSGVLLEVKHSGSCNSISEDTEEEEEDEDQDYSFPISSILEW
Luciferin 4-monooxygenase (Photinus pyralis), sequence (P08659 whole entry, looked up): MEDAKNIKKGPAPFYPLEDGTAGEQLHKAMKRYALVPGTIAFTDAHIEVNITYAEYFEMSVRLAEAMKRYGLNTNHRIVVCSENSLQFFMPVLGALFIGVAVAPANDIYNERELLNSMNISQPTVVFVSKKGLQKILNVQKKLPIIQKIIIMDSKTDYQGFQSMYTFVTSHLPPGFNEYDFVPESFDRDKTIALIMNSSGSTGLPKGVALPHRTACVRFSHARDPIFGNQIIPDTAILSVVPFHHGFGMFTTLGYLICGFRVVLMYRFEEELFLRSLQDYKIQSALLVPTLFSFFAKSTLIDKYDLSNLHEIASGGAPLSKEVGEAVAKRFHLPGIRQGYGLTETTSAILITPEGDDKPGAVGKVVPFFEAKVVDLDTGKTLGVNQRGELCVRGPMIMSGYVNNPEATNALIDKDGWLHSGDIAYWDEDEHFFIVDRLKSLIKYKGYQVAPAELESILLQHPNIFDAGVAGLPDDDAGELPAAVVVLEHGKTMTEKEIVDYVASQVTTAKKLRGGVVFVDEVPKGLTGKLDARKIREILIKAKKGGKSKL

Regarding `CCOC(=O)[C@H](CC(C)C)NC(=O)CCC1CC(OC(=O)NCCc2ccc(F)cc2)CC2(CCCC(COC(=O)NCC(c3ccccc3)c3ccccc3)O2)O1` (stereo not given in full), the composite z-score in test [1] is 0.59; in test [2], 0.749; in [3] it was 0.097; in test [4], 0.874; in test [5], 0.678; in test [6] it was 0.533. Moreover, the composite z-score in test [8] is 0.875; in [9], 0.737; in test [11], 0.228; in test [16], 1.22; in test [17], 0.0111; in test [18] it was -0.106. Besides, the composite z-score was 0.241 in test [19] and 0.721 in [20]. Also, the z-score was -0.642 in [7]; 0.897 (inactive) in test [10]; -0.361 (inactive) in test [12]; -0.427 (inactive) in test [13]; -0.438 (inactive) in [14]; -0.292 (inactive) in test [15].

With `CCC1=NOC(CCC2CC(OC(=O)NCc3cccc4c3OCO4)CC3(CCCC(COC(=O)NCCc4ccccc4OC)O3)O2)C1` (stereo not given), the composite z-score in test [1] is 0.0887; in test [2] it was 1.19; in test [3], 0.494; in test [4], 0.155; in test [5], 0.505; in test [6] it was 0.297. Further, the composite z-score in [8] was -0.0134; in test [9], 0.703; in test [11], 0.196; in test [16], 0.72; in [17] it was -0.152; in [18], -0.0106. In addition, the composite z-score in [19] is 0.778; in [20] it was 0.157. In addition, the z-score in test [7] was 1.41; in test [10] it was 0.412 (inactive); in test [12], -0.491 (inactive); in test [13] it was 0.249 (inactive); in [14] it was 1.46 (inactive); in test [15], 0.214 (inactive).

Turning to `COC(=O)[C@@H]1CC[C@H](C)[C@@H](c2ccc(C)cc2)N1C(=O)c1ccc(C=NO[C@H](C)c2cn([C@H](CO)Cc3ccccc3)nn2)cc1`, the composite z-score in test [1] was 0.762; in test [2], 1.04; in test [3], 0.926; in test [4], -0.466; in test [5], 0.738; in test [6], 0.377. Further, the composite z-score in [8] amounted to 0.957; in test [9], 0.295; in test [11], 0.247; in [16], 0.0407; in [17] it was 0.288; in [18], 0.278. Further, the composite z-score worked out at 0.277 in test [19] and 0.682 in test [20]. Moreover, the z-score is -0.406 in [7]; 0.184 (inactive) in test [10]; -0.63 (inactive) in test [12]; 0.0292 (inactive) in test [13]; 8.24 (active) in test [14]; 0.371 (inactive) in test [15].

Regarding `COC(=O)CC=C[C@@H](C)[C@@H](C=NO[C@@H](C)c1cn([C@H](CO)Cc2ccccc2)nn1)NS(=O)(=O)c1ccc(C)cc1`, the composite z-score worked out at 1.56 in test [1]; 0.332 in test [2]; 0.265 in [3]; 0.982 in [4]; 0.95 in [5]; 0.459 in [6]. The composite z-score in [8] came out at 0.681; in test [9], 0.0187; in [11], 0.062; in test [16], 0.0525; in [17], 0.0928; in test [18], 0.945. Further, the composite z-score in test [19] was determined as 0.997; in test [20], 0.685. For the same compound, the z-score in test [7] was -0.517; in test [10], -1.28 (inactive); in test [12], -0.35 (inactive); in test [13], 0.606 (inactive); in [14] it was 3.99 (inactive); in test [15], -0.0697 (inactive).

Turning to `COc1ccc(O[C@H]2C=C[C@@H](c3ccccc3)O[C@@H]2CON=CC[C@@H]2C=C[C@H](OC(C)=O)[C@@H](COC(C)=O)O2)cc1`, the composite z-score is 2.11 in [1]; -0.311 in test [2]; 0.178 in test [3]; 0.516 in test [4]; 0.229 in test [5]; 0.107 in test [6]. For the same compound, the composite z-score was 0.257 in test [8]; 0.807 in [9]; 0.0129 in [11]; 3.65 in [16]; -0.176 in [17]; -0.107 in [18]. Also, the values for the composite z-score in test [19] and in test [20] were -0.26 and 0.328, respectively. For the same compound, the z-score is 0.124 in [7]; -0.354 (inactive) in test [10]; -1.06 (inactive) in test [12]; -0.705 (inactive) in test [13]; 1.15 (inactive) in test [14]; 0.222 (inactive) in test [15].
